# Experimental data as given in PubChem BioAssay (Tox21).
# Records with an inconclusive call do not appear. A number with no mark means an inactive call. The call rests on the fitted dose curve; in most records, active means well fitted cell-killing curve with a large enough effect in the repeat runs; inconclusive means weak or mixed curves, or effect the other way; inactive means flat fitted curve, though single readings scatter.
# Assay: qHTS RealTime-Glo MT Cell Viability Assay in HEK293 cells - 24 hour (AID 1224886); further: top concentration of the series differs between compounds; nearly all actives have a fitted effect of over 50% in size
# Settings: RealTime-Glo luminescence; series mostly up to 76.8 µM; activity change, negative = cytotoxicity: at the top concentration
# How it was run: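 Quantitative high-throughput screen of the Tox21 10K library in HEK293: cells and RealTime-Glo reagents plated together, compound added at 5 h, luminescence monitored through 40 h at 37 C.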
# On the % scale 0 is the no-effect control and ±100 the full control effect.
row,Compound,"activity change, negative = cytotoxicity"
1,CC(=O)SCC(CC(=O)c1ccc(C)cc1)C(=O)O (stereo not given),2.11% [at 35.3 µM]
2,NCC1CCC(C(=O)Oc2ccc(CCC(=O)O)cc2)CC1 (stereo not given),7.18% [at 35.3 µM]
3,C/C(=N\O)c1ccc(OCC(=O)N2CCCCC2)cc1,-13.5% [at 35.3 µM]
4,CC(C)(C)C(=O)CC(=O)C(C)(C)C,-15.8%
5,CCCCC(CC)CCC(CC(C)C)OS(=O)(=O)O (stereo not given),4.62%
6,COC(C)(C)CC(C)=O,6.33%
7,O=S(=O)(O)c1ccc(Cl)cc1,7.69%
8,BrCCOc1ccccc1,-9.59%
9,CN(C)CCc1c[nH]c2ccc(C[C@H]3COC(=O)N3)cc12,3.94% [at 35.3 µM]
10,CN1C(CCl)Nc2cc(Cl)c(S(N)(=O)=O)cc2S1(=O)=O (stereo not given),-4.57% [at 35.3 µM]
11,C[C@H]1COc2c(C3(N)CC3)c(F)cc3c(=O)c(C(=O)O)cn1c23,6.29% [at 35.3 µM]
12,O=C(O)Cc1c(Cl)ccc(Cl)c1Cl,-0.22%
13,CN(C)c1ccncc1,-15.3%
14,COCCCOc1cc(C[C@@H](C[C@H](N)[C@@H](O)C[C@H](C(=O)NCC(C)(C)C(N)=O)C(C)C)C(C)C)ccc1OC,-0.665% [at 35.3 µM]
15,O=C1c2ccccc2C(=O)N1CO,-6.34%
